# The supplement of paper PMC6555819
# Key:
# Assay in all cases: PBM binding z-score (relative to random genomic background probes); higher = stronger binding; sequences stand for … in GC…GCGATTGACAGCGTAGAATGAAGG
# [1] = test system: PPARg:RXRa DBDmut IVT, anti-RXR (DBD mutation: RXRa K156A/R161A, NR concentration 270 nM, RXRa partner concentration 90 nM)
# Procedure, shortened: (§1)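 For binding z-scores, the reference was random background probes on custom Agilent 4×180K protein-binding microarrays. These arrays were incubated 1 h with ligand-free nuclear receptor dimers in PBS pH 7.4, 2% milk, 0.02% Triton X-100, 1 mM DTT, 0.2 mg/mL BSA and 0.4 mg/ml salmon testes DNA. Fluorescence was scanned after antibody detection of each partner (one per run) and regression-normalized.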
# [2] = test system: PPARg:RXRa IVT, anti-PPARg (NR concentration 270 nM, RXRa partner concentration 90 nM)
# Procedure, shortened: as §1
# [3] = test system: PPARg DBDmut:RXRa IVT, anti-PPARg (DBD mutation: PPARg1 K132A/R137A, NR concentration 270 nM, RXRa partner concentration 90 nM)
# Procedure, shortened: as §1
# [4] = test system: PPARg DBDmut IVT, anti-PPARg (DBD mutation: PPARg1 K132A/R137A, NR concentration 270 nM)
# Procedure, shortened: as §1
# [5] = test system: PPARg homodimer (NR concentration 180 nM)
# Procedure, shortened: as §1
# [6] = test system: PXR:RXRa (NR concentration 270 nM, RXRa partner concentration 90 nM)
# Procedure, shortened: as §1
# [7] = test system: PXR homodimer (NR concentration 270 nM)
# Procedure, shortened: as §1
# [8] = test system: RARa:RXR (NR concentration 270 nM, RXRa partner concentration 90 nM)
# Procedure, shortened: as §1
# [9] = test system: RARa homodimer (NR concentration 270 nM)
# Procedure, shortened: as §1
# [10] = test system: RARb:RXRa (NR concentration 270 nM, RXRa partner concentration 90 nM)
# Procedure, shortened: as §1
Sequence,PBM binding z-score [1],PBM binding z-score [2],PBM binding z-score [3],PBM binding z-score [4],PBM binding z-score [5],PBM binding z-score [6],PBM binding z-score [7],PBM binding z-score [8],PBM binding z-score [9],PBM binding z-score [10]
GCGACTGGGGCATCAGCAGGTTTCCATAACTTAA,3.74,2.62,-1.63,-0.793,0.145,-0.54,-0.0807,-0.096,-0.582,0.524
TCATATAGGCAAAGGTGAAAGTCGAACGATATGA,2.2,2.33,0.797,0.292,0.811,1.04,0.14,2.02,0.326,1.74
CCTACTAGGCCAAAAAGGTCATTGATGCCGATAA,5.03,4.58,-0.262,-0.187,2.71,4.88,5.01,5,1.4,4.09
CGAATTAGGTCATCCAGGACAGTGAATACATTGA,8.48,8.35,3.83,2.81,2.25,2.36,1.3,2.86,1.08,4.14
GATACAGGGTCAGCTAGATGCCAGAGTATGGAAA,1.35,2.42,0.251,0.266,3.16,2.14,-0.221,3.4,0.348,3.98
CAAACTAGGTCACAGAGGTCAAGGTCCGTGCGTA,8.45,9.01,2.38,2.54,4.67,6.54,10,7.58,2.96,5.46
AATAAAGGGTCACTAGGCCAGAGTAGGTACGAAT,4.52,6.06,1.89,1.25,2.96,3.13,0.43,4.07,1.9,5.16
ATCGAAAGGTCGTGAGGTTAGTATACAGAAAGGC,0.453,2.21,1.19,1.52,2.32,3.74,0.823,4.8,1.16,3.99
TCGAGTAGGTTAGTCGGGGCATTTAGCCAACATA,2.28,1.85,-0.436,-0.412,0.35,0.275,-0.067,0.501,-0.283,0.582
TCTATTAGTTGAGGGGCAACCGACGAGTCCGTTT,2.72,0.341,0.599,1.29,1.09,0.857,0.479,0.515,0.621,0.903
CAAACTAGGTCACGAAAGGTCAAAGTAGAATGAC,8.54,9.02,2.85,3.25,6.18,6.93,2.94,7.51,4.51,5.71
AATACAGGGTCATCCTAGGCCAGAGTACGCACAG,2.5,4.16,1.89,1.39,2.39,5,0.711,4.8,1.41,4.46
TCATGTAGATCAGCAGGTTAAGAAAGCTGGCCAA,1.87,0.284,-0.501,-0.804,0.238,0.193,0.00655,0.125,-0.0627,0.286
CCAGACAGGTGAAAGGTAACACAGTCTGGTACGC,2.09,3.4,-0.472,-0.499,0.837,1.29,-0.0519,1.69,0.436,1.36
ACAATGAGGTTACCAAAGATCAGGGAAACGCTTG,2.64,2.42,0.961,1.48,0.966,1.52,0.0541,2.2,0.0916,2.32
TCTAGTTGGACACGGAGGTCACACACGACGGGTA,1.98,2.33,0.713,0.0839,2.38,4.16,1.05,4.39,1.25,3.45
ATCTCTAGGTAAAAGCTCAGTGAATCCCGAGGAT,2.43,1.66,0.208,0.808,-0.0545,-0.626,-0.475,-0.548,0.418,-0.0301
CATACTGGGCCACGAAAGGTCATTGATTCAGTGA,4.74,5.55,1.83,0.862,2.89,5.4,1.75,5.41,0.959,4.16
GATACAGGGTCAGCTAGTGGCCAGAGTATGGAAA,1.03,2.29,-0.052,-0.0645,1.79,1.89,0.153,3.05,-0.0625,3.69
TCATATAGGTAATACAGGTGAAACTCGGCATCTA,4.14,3.73,1.2,0.856,1.01,0.879,0.269,1.17,1.3,0.809
TGTCAAAGTTCAAAGGTAAGGTAAGTATCCACAC,0.662,4.2,2.56,2.04,6.17,5.8,5.17,6.32,2.15,5.2
ATTACAGGGTCACTAGGCCAGAGTAGGTACGAAT,3.81,5.92,2.92,2.81,2.63,3.43,0.344,4.32,1.19,4.46
CGTCCAAGGTCAAGGTCAGTGGAAGAGACTCGAA,3.54,4.55,0.113,-0.109,3.84,4.68,1.08,4.79,0.944,5.61
